From PubChem BioAssay AID720591 (Broad Institute, 2013)
The whole screen tested about 1,200 compounds, of which about 60 (5%) were called active. Another 1% or so got no clear call; they are omitted.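 The calls were made as follows: active = Decreasing signal and fitted IC50 at most twice the top valid tested dose; inconclusive = Bad fit or a level curve showing 30 to 70% inhibition; inactive = the rest.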 The list is a sample of the results. Entries with a potency or affinity are not part of this list.

molecular target: NAD-dependent protein deacylase sirtuin-5, mitochondrial (Homo sapiens) (UniProt Q9NXA8); test: SIRT5 desuccinylase inhibitors, dose response, biochemical, fluorescence imaging, cherry-pick, set 5 (AID 720591); details: Purified SirT5, succinyl-peptide AMC, trypsin-coupled fluorescence; series mostly up to 15 µM
Sequence (Q9NXA8 whole entry, looked up): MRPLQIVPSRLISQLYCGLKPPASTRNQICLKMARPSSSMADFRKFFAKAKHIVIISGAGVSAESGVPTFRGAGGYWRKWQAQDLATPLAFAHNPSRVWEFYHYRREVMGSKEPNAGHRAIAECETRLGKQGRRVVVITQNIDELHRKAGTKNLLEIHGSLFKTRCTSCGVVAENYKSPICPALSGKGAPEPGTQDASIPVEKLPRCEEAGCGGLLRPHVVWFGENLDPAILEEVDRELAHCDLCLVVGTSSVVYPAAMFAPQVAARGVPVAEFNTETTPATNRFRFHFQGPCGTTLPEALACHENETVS

outcome, inactive:
O=C(Cc1ccc(Cl)cc1)Nc1ccc(C(=O)N2CCCCC2)cc1
O=C(Nc1cccc(Br)c1)c1ccc(CSc2ccccc2)cc1
O=C(Cc1ccc(Cl)cc1)Nc1ccc(CN2CCCCC2)cc1
CN(C)C(=O)c1ccc(NC(=O)c2sccc2-c2ccccc2)cc1
C[C@@H](CSc1ccc(Br)cc1)CN1CC[C@H](NC(=O)OCc2ccccc2)CCC1=O
Cc1cccc(C)c1NC(=O)CN(Cc1ccccc1)Cc1ccccc1
CC(C)C(=O)Nc1cccc(COc2ccccc2CN(Cc2ccccc2)C(=O)OC(C)(C)C)c1
Cc1ccc(CNC(=O)CCc2ccc(S(=O)(=O)NCC(C)C)cc2)cc1
Clc1ccc(SCc2cn3ccccc3n2)cc1
Cc1ccn2cc(CSc3ccccc3)nc2c1
Cc1cccc(COC[C@H](Cc2ccccc2)N2CCN(C(=O)c3cc(Cl)cc(Cl)c3)CCC2=O)c1
CCOC(=O)C1(C)CCN1C(=O)c1cccc(Cl)c1 (configuration not stated)
COc1cc(OC)c(NS(=O)(=O)c2cc(C(=O)OCC(=O)NCC3CCCO3)ccc2OC)cc1Cl (configuration not stated)
COc1cc(C(=O)NCCN2CCN(C(=O)c3cc(OC)c(OC)c(OC)c3)CC2)cc(OC)c1OC
COc1cc(C(=O)N2CCNCC2)cc(OC)c1OC
CCN(C(=O)COC(=O)CNC(=O)c1ccccc1C)C1=CCCCC1
CNC(=O)CSc1nnc(-c2ccco2)n1-c1cccc(OC)c1
COc1ccc(-n2c(SCC(N)=O)nnc2-c2ccco2)cc1
COc1ccc(-c2cccc(C3CC=CC4C3C(=O)N(Cc3ccccc3)C4c3ccc(C(F)(F)F)cc3)c2)cc1 (configuration not stated)
CC(=O)N1N=C(c2cccc(NS(C)(=O)=O)c2)CC1c1cccs1 (configuration not stated)
COC(=O)c1ccc(C)c(NC(=O)CSc2sc3c(O)cc(=O)[nH]c3c2C#N)c1
CSc1nsc(SCC(=O)Nc2ccc(Cl)c(C(=O)O)c2)n1
CCCCc1c(-c2ccccc2F)ncn1CCc1ccccc1OC
C[C@H](NC(=O)OCc1ccccc1)C(=O)NNC(=O)[C@H](C)NC(=O)OCc1ccccc1
CC(C)c1ccc(NC2CCCN(C(=O)CC3CCCC3)C2)cc1 (configuration not stated)
Cc1ccsc1C(=O)NNC(=O)CCN1CCN(c2ccccc2)CC1
Cc1sc(NC(=O)Cn2[nH]c(=O)c3ccccc3c2=O)nc1-c1ccccc1
Cc1ccc(-c2csc(NC(=O)Cn3[nH]c(=O)c4ccccc4c3=O)n2)cc1
CCN(c1ccccc1)S(=O)(=O)c1ccc2[nH]c(=O)[nH]c2c1
Cc1cc(C)c(OCC(=O)NCC(C)(C)N2CCOCC2)c(C)c1
Cc1ccc2cc(CN(Cc3ccc(F)cc3)Cc3nnnn3C3CCCC3)c(=O)[nH]c2c1
Cn1cc(Br)c(C(=O)Nc2c(F)c(F)c(F)c(F)c2F)n1
CN(C)CCNC(=O)c1cccc(S(=O)(=O)Nc2ccccc2F)c1
COc1ccc(OCC(=O)Nc2ccc(NC(=O)c3cccs3)cc2)cc1
CCN(CC(=O)Nc1ccc(NC(C)=O)cc1)C(=O)c1ccc(COc2ccc(C(C)(C)C)cc2)cc1
Cc1ccc(C(C(=O)NC2CCCC2)N(Cc2ccco2)C(=O)CCC(=O)Nc2cc(C)on2)cc1 (configuration not stated)
Cc1ccccc1OCC(O)CN1CCN(CC(O)COc2ccccc2C)CC1 (configuration not stated)
CCOC(=O)C1CCc2c(ccc3ccccc23)N1CCC#N (configuration not stated)
CC(C)(C)Cc1nnc(NC(=O)Cc2cccs2)s1
CN(C)CCCNC(=O)c1cc(C(=O)c2ccccc2F)c[nH]1
COc1ccc(C(=O)OCCN2CCCCC2)cc1
CCC(C)(C)NC(=O)C(c1ccc(OC)cc1)N(Cc1ccco1)C(=O)CCC(=O)Nc1cc(C)on1 (configuration not stated)
Cc1ccc(C(C(=O)NC(C)(C)C)N(Cc2ccco2)C(=O)CCC(=O)Nc2ccccn2)cc1 (configuration not stated)
COc1ccc([C@H]2N[C@]3(CCCN(Cc4cccn4C)C3=O)[C@H]3C(=O)N(C)C(=O)[C@@H]23)cc1
C=CCn1c(SCC(=O)c2ccc(O)c(O)c2)nnc1-c1ccc(C)cc1
COc1ccc(C)cc1N(C)C(=O)Cc1c(C(=O)O)n(C)c2ccccc12
COc1ccccc1NC(=O)CNc1ccc(F)c(Cl)c1
CC1CN(CCOc2ccccc2-c2ccccc2)CC(C)O1 (configuration not stated)
CCc1ccc(N(C(=O)CCC(=O)Nc2cc(C)on2)C(C(=O)NC2CCCC2)c2ccco2)cc1 (configuration not stated)
COc1cc(C(C)=O)ccc1OCc1cn(CC(=O)c2ccc(O)cc2)nn1
CS(=O)(=O)N(CC(=O)N1CCCC1)c1cccc(F)c1
CS(=O)(=O)N(CC(=O)N1CCCCCC1)c1cccc(F)c1
C#CC1(NC(=O)NCCCC)CCCCC1
Cc1ccc2nc(-c3ccccc3)c(Cc3cccc(Cl)c3)n2c1
Fc1ccc(-c2nc3ccc(Cl)cn3c2Cc2cccc(F)c2)cc1
COc1ccccc1CNS(=O)(=O)c1cccs1
C=C(C)Cn1c(N2CCN(c3ccc(OC)cc3)CC2)nc2c1c(=O)n(C)c(=O)n2C
Cn1cnc2c(NCc3ccco3)ncnc21
COC(=O)c1cccc(NC(=O)CSc2nnc(COc3ccc(C#N)cc3)n2-c2ccccc2)c1
Cc1cn(CC(=O)NCc2ccccc2)c(=O)[nH]c1=O
O=C1OCCOC2CCCc3oc(C4=CCCCC4)c1c32 (configuration not stated)
Cc1ccc(NS(=O)(=O)c2ccc3c(c2)N(C)CCO3)cc1
Cc1ccc2nc(SC(C)C(=O)N3CC(C)OC(C)C3)[nH]c2c1 (configuration not stated)
Cc1ccccc1NS(=O)(=O)c1ccc(C(=O)NCC2CCCO2)cc1 (configuration not stated)
O=C(CSc1ccccc1Cl)N1CCOCC1
O=C(c1ccc(F)cc1)N1CCOCC1
CCOc1ccc(C(C)C)cc1S(=O)(=O)n1ccnc1C
Cc1ccc(S(=O)(=O)N(C)c2ccc(NS(C)(=O)=O)cc2)cc1
Cc1ccc(NC(=O)COCC(=O)Nc2ccc(F)cc2)cc1
Cc1cccc(OC(=O)Nc2ccc(C(=O)O)c(O)c2)c1
O=C(Nc1ccccc1C(=O)O)c1cc(S(=O)(=O)Nc2ccccc2)ccc1Cl
Cc1cc(NC(=O)CCC(=O)N(CCc2ccccc2)C(C(=O)NC2CCCC2)c2ccco2)no1 (configuration not stated)
COc1ccc(CCNS(=O)(=O)c2cc3c4c(c2)CC(=O)N4CCC3)cc1
Nc1cccc(-c2csc(-n3ncc(C(=O)O)c3C(F)(F)F)n2)c1
O=C(O)c1ccc2c(c1)ncn2C1CCCC1
Cc1ccnc(NC(=O)CCC(=O)N(Cc2ccco2)C(C(=O)NC(C)C)c2ccc(F)cc2)c1 (configuration not stated)
NNC(=O)Cn1c(-c2ccccc2)cc2ccccc21
CC(C)(C)OC(=O)N(CCc1ccccc1)Cc1ccc(OCc2cccc(NC(=O)C3CC3)c2)cc1
COc1ccc(CCNC(=O)[C@H](C)NC(=O)N2CCn3c2nc2ccccc23)cc1OC
Cc1ccccc1CN1CCN(Cc2ccc3cccc(F)c3n2)CC1CCO (configuration not stated)
CNCc1cc(Br)c(OCC(=O)Nc2ccccc2OC)c(OC)c1
COc1cccc(NC(=O)c2ccccc2)c1
COc1ccc(CC(=O)Nc2ccc(C(=O)NCC(C)C)cc2)cc1
Cc1cc2nc(CSc3ccccc3)cc(=O)n2[nH]1
CCCCCCCCN1[C@@H](CC(=O)O)c2cc(C(F)(F)F)ccc2S1(=O)=O
Cc1c(Cc2ccc3c(c2)OCO3)sc(NC(=O)c2ccccc2)c1C(N)=O
Cc1cccc2nc(CSc3ccc(Cl)cc3)cn12
Clc1ccc2nc(CSc3ccccc3)cn2c1
Cc1cccc(N(C(=O)c2snc(C(N)=O)c2N)C(C(=O)NCC2CCCO2)c2ccc3ncccc3c2)c1 (configuration not stated)
O=S(=O)(NCc1ccc2c(c1)OCO2)c1ccccc1F
Cc1cccc(Cl)c1NC(=O)NCCCN1CCCCC1C (configuration not stated)
Cc1ccc(S(=O)(=O)N2CCOCC2)cc1NC(=O)CSc1nnc2n1CCCCC2
CCN(CC)c1ccc(S(=O)(=O)N2CCOCC2)cc1NC(=O)Nc1ccccc1
CCOC(=O)C(N)CSC1CC(=O)N(c2ccc(OCC)cc2)C1=O (configuration not stated)
CCOc1ccc(CN2CCN(C(=O)c3cccc(F)c3)CC2)cc1
Cc1cccc(N2CCN(C(=O)c3ccc4nc[nH]c4c3)CC2)c1C
CCc1nnc(NC(=O)CCC(=O)N2CCN(c3cc(C)ccc3C)CC2)s1
COc1cc(C(C)=O)ccc1OC(=O)CN1C(=O)c2ccccc2C1=O
CC1(C(=O)NS(=O)(=O)c2ccccc2Cl)CCN1C(=O)Cc1cccc2ccccc12 (configuration not stated)
Cc1c(C(=O)c2ccc(N(C)C)cc2)c2ccccn2c1CCC#N
CCc1nonc1NC(=O)c1oc2ccc(Cl)cc2c1C
COc1ccc2c(c1)C(=O)O[C@@H](c1ccccc1)C[C@@H](O)C(=O)CC2
CCOc1ccc(OCC)c(NC(=O)C2CCCN(C(=O)c3ccc(Cl)cc3)C2)c1 (configuration not stated)
COc1ccc(OC)c(NC(=O)CSc2nnc(CNC(=O)c3cccs3)o2)c1
COc1ccc(C(=O)OC(C)C(=O)NCC2CCCCC2)cc1S(=O)(=O)N1CCOCC1 (configuration not stated)
CCC(=O)Nc1cccc(-c2cc3ccccc3oc2=O)c1
COc1cc2cc(C#N)c(SCC(=O)Nc3cc(C)on3)nc2cc1OC
